Our source for the outcome values is PubChem BioAssay (EPA / NIEHS).

The source made the active and inactive calls. Rule for the calls: active = hit-call score of the fitted dose curve at least 0.9, where 1 is the maximum; inactive = score below 0.9.

The nature of one test: ATG_TAL_CIS: Attagene CIS-FACTORIAL HepG2 Assay for human TAL Basal Promoter (AID 2282966).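 Note: background control endpoint measuring basal TAL promoter reporter mRNA not a specific factor.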 The following applies: HepG2 Attagene cis-factorial TAL promoter reporter; actives raise or lower the signal. The procedure, abridged: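 HepG2, transient MRTU transfection, 24 h compound exposure; RNA → oligo(dT) RT → PCR → 6-FAM primer extension → HpaI digest → CE fluorescence. Bidirectional curve fit vs DMSO. Background-control readout.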
For `CCOB(OCC)OCC`, the outcome was inactive.
`CCCCCC(=O)OCC`: the outcome was inactive.
For `Nc1ncnc2nc[nH]c12`, the outcome was inactive.
On the same count and under the same terms, under `O=C(O)c1ccc2c(c1)C(=O)OC2=O` stands “inactive”; under `Cn1ccnc1`, “inactive”; under `CC(CC(C)C)=NO`, “inactive”.
On to `COC(=O)c1ccc(C(=O)OC)c(C(=O)OC)c1`, for which the compound was classed as inactive.
For the compound `C=CC(=O)OCCCCCCOC(=O)C=C`, the compound was called inactive.
As to `C=CCCCCCCCCC=O`, the compound was classed as inactive.
For the compound `CCCCOC(=O)C(C)CC` (stereo unspecified), the compound was classed as inactive.
For the compound `CC(C)(C)N`, the result was inactive.
Consider `CCC(C)N` (stereo unspecified), for which the call was inactive.
Consider `CC1=CC(C)C(C=O)CC1` (stereo unspecified), for which the result was inactive.
For the compound `COc1cc(C)ccc1O`, the compound was classed as inactive.
With `C[Si]1(C)O[Si](C)(C)O[Si](C)(C)O[Si](C)(C)O[Si](C)(C)O1`, the result was inactive.
On the same count and under the same terms, under `CC(C)C(=O)OCCOc1ccccc1` stands “inactive”; under `CCCCOCCOC(=O)COc1ccc(Cl)cc1Cl`, “inactive”.
On to `CC(C)c1ccc2ncccc2c1`, for which the compound was classed as inactive.
On the same count and under the same terms, under `CCCCCC1=CCCC1=O` stands “inactive”.

A further test is described as follows: ATG_TGFb_CIS: Attagene CIS-FACTORIAL HepG2 Assay for human Transforming Growth Factor (TGF) (AID 2282967). The following applies: HepG2 Attagene CIS TGFb reporter, mRNA transcription; actives raise or lower the signal. The procedure, abridged: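 Bidirectional fitting relative to DMSO gave the endpoint. Underlying data: reporter mRNA from HepG2 cells carrying transiently transfected cis-regulated reporter constructs, harvested 24 h after dosing and analyzed by RT-PCR and capillary electrophoresis.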
Take `Cc1c(C(=O)c2c[nH]n(C)c2=O)ccc(S(C)(=O)=O)c1C1=NOCC1`: the compound was classed as inactive.
As for `CC(=O)OC(C)c1ccccc1` (stereo unspecified), the compound was called inactive.
For the compound `O=S(=O)(O)c1ccc(Nc2nc(Nc3ccc(C=Cc4ccc(Nc5nc(Nc6ccc(S(=O)(=O)O)cc6)nc(N(CCO)CCO)n5)cc4S(=O)(=O)O)c(S(=O)(=O)O)c3)nc(N(CCO)CCO)n2)cc1`, the outcome was inactive.
With `Clc1cccnc1`, the outcome was inactive.
Regarding `Nc1cccc(N)n1`, the call was inactive.
In the case of `CC(C)=NNC(N)=S`, the compound was classed as inactive.
For `C/C=C/C=C/CCCCCCCO`, the compound was classed as inactive.
With `[Cl][Sc]([Cl])[Cl]`, the compound was classed as inactive.
Still for that read-out and setting: the same measure for `NC(=O)Nc1ccccc1`: “inactive”.
`CC12CCC(CC1)C(C)(C)O2`: the compound was classed as inactive.
For the compound `CC1(C)CC(O)CC(C)(C)N1[O]`, the compound was classed as inactive.
With `Cc1cc(=O)[nH]c(=O)[nH]1`, the call was inactive.
In the case of `CC(C)(CO)C(O)C(=O)NCCCO` (stereo unspecified), the result was inactive.
On the same count and under the same terms, under `CC1(C)[C@@H]2CC[C@@]1(C)C(=O)C2` stands “inactive”.
Consider `N#CC1(N)CCCCC1`, for which the result was inactive.
In the case of `CC(=O)c1ccc(S(=O)(=O)NC(=O)NC2CCCCC2)cc1`, the compound was called inactive.
Same read-out and setting: the same measure for `CC1=CP(=O)(c2ccccc2)CC1` (stereo unspecified): “inactive”; for `CCOC(=O)OC(=O)OCC`: “inactive”.
Take `CCOB(OCC)OCC`: the call was inactive.
Consider `CCCCCC(=O)OCC`, for which the outcome was inactive.
`Nc1ncnc2nc[nH]c12`: the compound was classed as inactive.
Still for that read-out and setting: the same measure for `O=C(O)c1ccc2c(c1)C(=O)OC2=O`: “inactive”; for `Cn1ccnc1`: “inactive”; for `CC(CC(C)C)=NO`: “inactive”.
As for `COC(=O)c1ccc(C(=O)OC)c(C(=O)OC)c1`, the compound was classed as inactive.
As to `C=CC(=O)OCCCCCCOC(=O)C=C`, the call was inactive.
Still for that read-out and setting: the same measure for `C=CCCCCCCCCC=O`: “inactive”; for `CCCCOC(=O)C(C)CC` (stereo unspecified): “inactive”; for `CC(C)(C)N`: “inactive”.
With `CCC(C)N` (stereo unspecified), the result was inactive.
Still for that read-out and setting: under `CC1=CC(C)C(C=O)CC1` (stereo unspecified) stands “inactive”; under `COc1cc(C)ccc1O`, “inactive”; under `C[Si]1(C)O[Si](C)(C)O[Si](C)(C)O[Si](C)(C)O[Si](C)(C)O1`, “inactive”.
For the compound `CC(C)C(=O)OCCOc1ccccc1`, the outcome was inactive.
Same read-out and setting: the same measure for `CCCCOCCOC(=O)COc1ccc(Cl)cc1Cl`: “inactive”; for `CC(C)c1ccc2ncccc2c1`: “inactive”; for `CCCCCC1=CCCC1=O`: “inactive”.
